TDP1 block = qHTS Assay for Inhibitors of Tyrosyl-DNA Phosphodiesterase (TDP1); 350,000 tested, 0.28% active; recombinant TDP1, AlphaScreen DNA substrate cleavage; AID 485290, 2010; Potency, µM (highest dose often 130 µM), actives largely listed as inhibitors; note: nearly all actives have a fitted effect of over 40% in size
Target sequence (Q9NUW8 whole entry, looked up): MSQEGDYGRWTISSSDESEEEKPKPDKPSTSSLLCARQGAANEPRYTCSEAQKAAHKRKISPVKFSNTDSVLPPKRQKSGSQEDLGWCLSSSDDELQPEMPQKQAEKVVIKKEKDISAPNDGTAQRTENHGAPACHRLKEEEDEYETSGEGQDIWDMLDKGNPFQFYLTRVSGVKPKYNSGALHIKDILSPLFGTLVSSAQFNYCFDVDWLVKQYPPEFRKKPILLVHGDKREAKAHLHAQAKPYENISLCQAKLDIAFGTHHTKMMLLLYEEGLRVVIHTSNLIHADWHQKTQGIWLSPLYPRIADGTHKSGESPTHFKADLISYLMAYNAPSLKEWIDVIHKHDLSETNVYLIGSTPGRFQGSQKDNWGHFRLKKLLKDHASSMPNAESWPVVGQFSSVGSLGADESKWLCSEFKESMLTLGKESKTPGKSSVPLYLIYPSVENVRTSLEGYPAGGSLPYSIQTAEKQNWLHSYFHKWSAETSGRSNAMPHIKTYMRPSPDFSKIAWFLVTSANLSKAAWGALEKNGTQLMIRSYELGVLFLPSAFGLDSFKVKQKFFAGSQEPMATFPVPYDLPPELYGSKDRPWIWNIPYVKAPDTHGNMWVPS
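Enzyme-compound mixtures sat 15 min at room temperature, followed by a 5 min reaction with 15 nM final substrate and 10 min with AlphaScreen beads. Recombinant human Tdp1 was used at 1 nM final.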
ClpP mod = qHTS Assay for Activators of ClpP; ATP-dependent Clp protease proteolytic subunit (Bacillus subtilis (strain 168)), P80244; purified B. subtilis ClpP, FRET peptide cleavage, 20 min; Potency, µM (titrated, usually from 57.5 µM); 340,000 tested, 1.9% active; AID 651965, 2013; active = well fitted falling curve with a large enough effect; inconclusive = small, poorly fitted or top-dose-only effect; inactive = no such curve, though single readings can be large or run the other way; note: the source files actives as falling curves though it sought activators and does not explain the sign; nearly all actives have a fitted effect of over 65% in size
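Buffer: 100 mM Tris/HCl pH8, 100 mM KCl, 0.05% low protease BSA, 2.5% glycerol, 0.01% Tween-20. ClpP 10 microg/mL final; 20 min RT; delta FRET normalized to ADEP and DMSO controls.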
DT40 TDP1 no CPT = qHTS for Inhibitors of human tyrosyl-DNA phosphodiesterase 1 (TDP1): qHTS in cells in absence of CPT; 420,000 tested, 15% active; Potency, µM (highest dose often 46.2 µM), most hits filed as inhibitors; AID 686978, 2013; DT40 Tdp1-/- hTDP1 cells, no CPT, ATP luminescence, 48 h; note: nearly all actives have a fitted effect of over 55% in size
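Readout: luminescence from CellTiter-Glo after 30 min in the dark at RT. Cells: DT40 Tdp1-/- with stable hTDP1, 400/well. Exposure: compounds alone, ≥48 hr, 37 °C.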
TDP1 cell CPT = qHTS for Inhibitors of human tyrosyl-DNA phosphodiesterase 1 (TDP1): qHTS in cells in presence of CPT | 420,000 tested, 12% active | Potency, µM (titrated, usually from 46.2 µM), actives largely listed as inhibitors | AID 686979, 2013 | chicken DT40 Tdp1-/-;hTDP1 cells + 20 nM CPT, ATP luminescence, 48 h; note: nearly all actives have a fitted effect of over 55% in size
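Chicken DT40 Tdp1-/- cells stably complemented with human TDP1 were seeded at 400 cells/well in medium containing 20 nM camptothecin, exposed to pin-transferred compounds, and grown at 37 °C for at least 48 hr. Viability was read as ATP luminescence.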
Numbers stand for hits; 0 = inactive; ? = inconclusive; - = no result shown; ! = repeats disagree; [ ] = remark or other dose. In the library only some 17% were active in any assay of this set; here they are far more common. Unless noted, calls come from the whole dose curve; as a rule, active = well fitted curve in the direction sought with a large enough effect; inconclusive = small, poorly fitted or top-dose-only effect, or another doubt; inactive = no such curve, though single readings can be large; an effect the other way counts as inactive or inconclusive.

SMILES	TDP1 block	ClpP mod	DT40 TDP1 no CPT	TDP1 cell CPT
CSc1ccc(CN2CCN(C(=O)COc3cccc(C)c3)CC2)cc1	0	0	20.6µM	16.4µM
CC(C)c1oc(=O)cc2c1[C@@H](O)[C@H]1OC(=O)[C@@]3(C)CC[C@@H](O)[C@@]2(C)C13 (some centres not stated)	0	0	5.17µM	5.8µM
CCC(=O)C1=C(c2cccc([N+](=O)[O-])c2)N(C(=O)CC)n2c(nnc2C2CCCCC2)S1	0	0	4.11µM	3.26µM
CC(C)(O)C1C2OC(=O)C1[C@]1(O)C[C@H]3O[C@]34C(=O)O[C@H]2[C@]14C (some centres not stated) (tested in a mixture with another compound)	0	-	-	-
CN(Cc1ccc(OC(F)F)cc1)Cc1nc2c(Br)cc(Br)cc2c(=O)[nH]1	0	0	16µM	?
CCN1CCN(C(=O)COc2ccc3oc4c(c3c2)CCCC4)CC1	0	0	20.6µM	?
CCC1C2CC3C4N(C)c5ccccc5[C@]45CC(C2C5O)N3C1O (some centres not stated)	0	-	0.37µM	0.46µM
O=C(COc1ccc(Br)cc1)Nc1ccc(Cl)cc1C(=O)c1ccccc1	0[12.3 µM]	0	0	0
O=C(NCc1cccnc1)c1ccc(-c2ccc(F)c(F)c2)c2ccoc12	-	0	4.61µM	5.8µM
COc1ccc(CCNc2oc(-c3ccc(OC)c(OC)c3)nc2P(=O)(OC)OC)cc1OC	0	0	?	0
O=C1NC(=O)C2(CCN(S(=O)(=O)c3ccccc3)CC2)C(=O)N1	-	-	0	0
Cc1ccc(N2C(=O)NC(=O)/C(=C/c3ccc(-c4ccc(C(=O)O)c(Cl)c4)o3)C2=O)cc1	20µM	0	0	0
CC(C)(O)C(=O)Nc1ccc([N+](=O)[O-])c(C(F)(F)F)c1	0	0	14.6µM	?
Cl/C=C\Cl	0	-	-	-
O=S(=O)(c1ccc(F)cc1)N1CN2CCN(C2)C1	-	0	?	?
CC(C)Cc1nc(N2CCNCC2)c(C#N)c2c1CCC2	?	-	18.4µM	?
C=CCN1CC[C@]23c4c5ccc(O)c4O[C@@H]2C(=O)CC[C@]3(O)[C@H]1C5	0	-	0	0
[Cl-].[Cl-].[Hg+2]	35µM	-	0.34µM	0.75µM
Cc1ccc(-c2cn3c(=S)[nH]nc3s2)cc1	0	0	?	0
CC1(CCCc2ccc(N(CCCl)CCCl)cc2)NC(=O)NC1=O (configuration not stated)	-	0	0.517µM	0.411µM
Cc1ccc(CN2C(=O)CN=C(c3ccccc3)c3ccccc32)cc1	0	0	?	0
CCN1C[C@]2(C)CC[C@H](O)[C@]34C1[C@H](C[C@H]23)[C@@]1(O)C[C@H](OC)[C@H]2C[C@@H]4[C@@H]1C2O (some centres not stated)	-	0	0	0
COc1ccc(-n2c(/C=C/c3ccc(O)c(O)c3)nc3ccccc3c2=O)cc1	-	0	18.4µM	?
COc1cc2[nH]c(=O)n(-c3ccc(C)cc3)c(=O)c2cc1OC	0	0	0	0
Cc1cccc(C(C)c2cnc[nH]2)c1C (configuration not stated)	-	-	?	27µM
SMILES	TDP1 block	ClpP mod	DT40 TDP1 no CPT	TDP1 cell CPT
NC1C[C@H]1c1ccccc1 (some centres not stated)	0	-	0	0
CCCCC[C@H]1CCCCC[C@H](O)C[C@H](O)[C@@H](O)/C=C/C(=O)O1	-	0	20.6µM	23.1µM
O=C(CN1CCN(C(=O)CNC(=O)c2ccc(-c3ccccc3)cc2)CC1)Nc1ccccc1Cl	-	0	13µM	13µM
C=CCn1nc(C(=O)N2CCOCC2)cc1-c1sc(NC(=O)c2ccccc2)nc1C	-	0	10.3µM	14.6µM
CC(N)C(=O)NC1C2C(=C(O)CC(O)C2O)C(=O)OC1(C)C(Cl)Cl (configuration not stated)	-	0	0.164µM	0.184µM
Cc1ccc(NC(=O)N(Cc2ccc3c(c2)OCO3)C2CCN(Cc3ccccc3)CC2)cc1C	0	0	29.1µM	?
O=C(Nc1ccc2nc(SCC(=O)N3CCOCC3)sc2c1)c1ccc(Cl)cc1	0	0	7.31µM	?
COc1ccc2c(c1)C(NC(C)=O)CCc1cc(OC)c(OC)c(OC)c1-2 (configuration not stated)	-	0	0.0184µM	0.0082µM
O=C1C=C2C=CC3C[C@@]2(O1)C1CCCCN31 (some centres not stated)	0	-	-	-
C[C@H](CN1CCOCC1)C(C(=O)N1CCCC1)(c1ccccc1)c1ccccc1	-	-	42µM	?
C[C@@H](Cc1ccccc1)N(C)C	-	-	0	0
CCCCCCCCCC[n+]1cccc([C@@H]2CCCN2C)c1	0	-	-	-
NS(=O)(=O)c1ccc(CCNC(=O)c2ccc(Cl)c(S(=O)(=O)N3CCCCC3)c2)cc1	0	0	23.1µM	?
COC(=O)C1=C(c2ccc(F)cc2F)C[C@@H]2CC[C@H]1N2C(=O)NCc1ccc2c(c1)OCO2	0	0	?	?
CCCCn1c(O)c(C(CC)=Nc2ccc(C(=O)O)cc2)c(=O)[nH]c1=O	0	2.51µM	0	0
CCCN(C/C=C\I)[C@@H]1CCc2ccc(O)cc2C1	0	-	?	?
COC(=O)CC1Oc2ccc(C)cc2-n2cc(-c3ccc(F)cc3)nc21 (configuration not stated)	0	0	9.2µM	18µM
N[C@@H](Cc1ccc(Oc2cc(I)c(O)c(I)c2)c(I)c1)C(=O)O	-	-	0	0
C[C@H]1CC[C@]2(NC1)O[C@H]1C[C@H]3[C@@H]4CC[C@H]5C[C@@H](O)CC[C@]5(C)[C@H]4CC[C@]3(C)[C@H]1[C@@H]2C	-	-	?	0
CCOc1ccc2cc(C#N)c(=O)oc2c1	0	-	-	-
Cc1ccc(OC(=O)N(C)C[C@H]2OCc3cnnn3CCCC(=O)N([C@H](C)CO)C[C@@H]2C)cc1	-	0	?	?
COc1ccc([C@H]2C[C@H](O)[C@@H](n3cc(COC(=O)c4ccccc4)nn3)CN2Cc2cccs2)cc1	-	0	?	0
O=c1c2ccccc2nc(-c2ccccc2)n1-c1ccccc1O	0	-	?	?
O=C1CN=C(c2ccccc2)c2cc(Cl)ccc2N1Cc1ccc(Cl)cc1	0	0	14.6µM	?
CCOC(=O)c1c(N)n(CCCOC(=O)c2ccco2)c2nc3ccccc3nc12	0	?	13µM	11.6µM
COC(=O)C1=C(c2ccccc2)C[C@@H]2CC[C@H]1N2C(=O)NC(C)C	-	0	-	0
O=C1CC(c2ccc(F)cc2)c2c(c3ccccc3oc2=O)O1 (configuration not stated)	0	0	0	0
Cc1ccc(C(C)C)c(OCC(=O)N2CCN(CCc3ccncc3)CC2)c1	0	0	?	?
COc1ccccc1N1CCN(Cc2ccc3c(c2)OCO3)CC1	-	0	?	0
CC(C)=CCc1c(O)cc2c(c1O)C(=O)CC(c1ccc(O)cc1)O2 (configuration not stated)	-	0	23µM	16µM

Source: PubChem BioAssay (National Center for Advancing Translational Sciences (NCATS))
